Test systems include HCT-15 colon; HT29 colon; SNB-75 CNS; SNB-19 CNS; U251 CNS; PC-3 prostate; SK-MEL-5 melanoma; UACC-62 melanoma; LOX IMVI melanoma; SK-MEL-28 melanoma; SK-MEL-2 melanoma; EKVX NSCLC; SN12C renal; UO-31 renal; TK-10 renal; ACHN renal; CAKI-1 renal; A498 renal; CCRF-CEM leukemia; MOLT-4 leukemia.
What all share (test): NCI-60 one-dose screen, 48 h (100 = growth as untreated, 0 = no growth, -100 = all killed)
Common to all, as to details: 10 µM unless noted

These results are taken from PubChem BioAssay (NCI).

This is part of a sample that, as a whole, favours compounds with a hit. Of some 83,000 tested, about 20% had one in any assay.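 A percent growth of 40 corresponds to 60% growth inhibition; 0 means no net growth; -100 means all cells died. Active threshold: below 10.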 Unmarked numbers belong to inactive results. Active and inactive are the calls of the source.

On to `CCN1C(=O)N(c2ccccc2)C2NC(=S)N(/N=C/C=C/c3ccccc3OC)C21` (stereo not given), for which the growth is 8.49% (active) in the assay with HCT-15 colon; 7.61% (active) with HT29 colon; 25.2% in the assay with SNB-75 CNS; 32.7% in the assay on SNB-19 CNS; 15.6% in the assay with U251 CNS; 29.3% in the assay on PC-3 prostate. For the same compound, the growth is -14.1% (active) in the assay on SK-MEL-5 melanoma; 32.6% with UACC-62 melanoma; 15.4% in the assay on LOX IMVI melanoma; 57.7% in the assay on SK-MEL-28 melanoma; 50.8% in the assay with SK-MEL-2 melanoma; 54% in the assay with EKVX NSCLC. In addition, the growth is 17.9% in the assay on SN12C renal; 34.7% in the assay with UO-31 renal; 75.7% in the assay on TK-10 renal; 29.2% in the assay with ACHN renal; 19.5% in the assay with CAKI-1 renal; 3.46% (active) with A498 renal. Further, the growth in the assay with CCRF-CEM leukemia was 11.4%; with MOLT-4 leukemia, 13.3%.

Regarding `O=C(/C=C/C12c3ccccc3C(c3ccccc31)C1C(=O)NC(=O)C12)c1ccc(Cl)cc1Cl` (stereo not given), the growth in the assay on HCT-15 colon is 11%; in the assay on HT29 colon it was 1.07% (active); with SNB-75 CNS, 25.1%; in the assay on SNB-19 CNS, 27%; in the assay on U251 CNS, 7.87% (active); in the assay on PC-3 prostate, 15.6%. Further, the growth in the assay on SK-MEL-5 melanoma is 36.8%; in the assay with UACC-62 melanoma, 12.5%; in the assay with LOX IMVI melanoma, -25.6% (active); with SK-MEL-28 melanoma, 4.9% (active); in the assay on SK-MEL-2 melanoma, -2.62% (active); with EKVX NSCLC it was 36.4%. Besides, the growth with SN12C renal is 9.38% (active); with UO-31 renal it was 32.4%; in the assay with TK-10 renal, 22.4%; in the assay with ACHN renal, 28.2%; in the assay on CAKI-1 renal, 25.5%; in the assay with A498 renal it was 35.7%. The growth with CCRF-CEM leukemia was -8.25% (active); in the assay on MOLT-4 leukemia, -0.49% (active).

Regarding `COc1ccc(-c2cn(Cc3cc4ccccc4s3)nn2)cc1OCCN1CCCCC1`, the growth was 59.4% in the assay on HCT-15 colon; 20.1% in the assay on HT29 colon; 83.8% in the assay on SNB-75 CNS; 86.3% in the assay with SNB-19 CNS; 74.5% in the assay with U251 CNS; 68.4% with PC-3 prostate. For the same compound, the growth is 42.8% in the assay on SK-MEL-5 melanoma; 83.8% in the assay with UACC-62 melanoma; 48.9% with LOX IMVI melanoma; 75.8% in the assay with SK-MEL-28 melanoma; 90.8% in the assay with SK-MEL-2 melanoma; 84.3% in the assay on EKVX NSCLC. Moreover, the growth in the assay on SN12C renal was 81.6%; in the assay with UO-31 renal it was 37.2%; in the assay on TK-10 renal, 90.1%; in the assay on ACHN renal, 89.4%; in the assay on CAKI-1 renal, 78.9%; with A498 renal it was -1.93% (active). The growth in the assay with CCRF-CEM leukemia was 62.2%; with MOLT-4 leukemia it was 53%.

Consider `Cc1ccc2c(c1)=C/C(=C\c1cc(-c3ccccc3)[nH]c1O)C(=O)N=2`, for which the growth in the assay on HCT-15 colon is 26.7%; in the assay on HT29 colon, 7.77% (active); in the assay on SNB-75 CNS, 48%; with SNB-19 CNS, 34.1%; with U251 CNS, 40.1%; in the assay on PC-3 prostate, 61.2%. In addition, the growth was 47% in the assay with SK-MEL-5 melanoma; 29.9% with UACC-62 melanoma; 35.8% with LOX IMVI melanoma; 60.8% in the assay on SK-MEL-28 melanoma; 3.31% (active) in the assay on SK-MEL-2 melanoma; 52% in the assay on EKVX NSCLC. For the same compound, the growth with SN12C renal is 42.5%; in the assay with UO-31 renal, 55.4%; in the assay with TK-10 renal, 68.3%; with ACHN renal, 65.6%; with CAKI-1 renal, 42.3%; in the assay with A498 renal, 24.7%. Besides, the growth is 20% in the assay on CCRF-CEM leukemia and 18.8% in the assay with MOLT-4 leukemia.

Take `COC1C(O)CC(OC2CC(OC3CC(O[C@@H]4C(=O)c5c(cc6cc(OC7CC(OC8CC(O)C(O)C(C)O8)C(O)C(C)O7)c(C)c(O)c6c5O)CC4[C@H](OC)[C@@H](O)C(C)=O)OC(C)C3O)OC(C)C2O)OC1C` (stereo not given in full): the growth in the assay with HCT-15 colon was 28%; in the assay on HT29 colon, -16.9% (active); in the assay with SNB-75 CNS, -17.6% (active); in the assay on SNB-19 CNS, 16.4%; with U251 CNS it was 7.11% (active); in the assay on PC-3 prostate, 16.9%. The growth was -65.2% (active) in the assay on SK-MEL-5 melanoma; -20.9% (active) in the assay on UACC-62 melanoma; -25.2% (active) with LOX IMVI melanoma; -13.9% (active) with SK-MEL-28 melanoma; -37.7% (active) in the assay on SK-MEL-2 melanoma; 19.8% in the assay with EKVX NSCLC. In addition, the growth was 17% in the assay on SN12C renal; 0.176% (active) with UO-31 renal; -1.06% (active) in the assay with TK-10 renal; 0.949% (active) with ACHN renal; 29.3% in the assay on CAKI-1 renal; -78.8% (active) in the assay on A498 renal. Besides, the growth in the assay on CCRF-CEM leukemia is 16.6%; in the assay on MOLT-4 leukemia, -2.23% (active).

Consider `CCCCCc1ccc(S(=O)(=O)Nc2ccc3nc(N)oc3c2)cc1`, for which the growth in the assay on HCT-15 colon is 82.5%; in the assay on HT29 colon, 89.4%; in the assay on SNB-75 CNS, 40.7%; in the assay with SNB-19 CNS, 66.3%; in the assay with U251 CNS it was 71.5%; in the assay with PC-3 prostate it was 57.2%. Besides, the growth in the assay with SK-MEL-5 melanoma was 4.66% (active); in the assay on UACC-62 melanoma, 43.7%; with LOX IMVI melanoma, 36.3%; in the assay on SK-MEL-28 melanoma, 74.7%; with SK-MEL-2 melanoma it was 101%; in the assay with EKVX NSCLC it was 33.2%. Besides, the growth is 58.8% in the assay with SN12C renal; 35.8% in the assay on UO-31 renal; 84.6% in the assay with TK-10 renal; 60.3% in the assay on ACHN renal; 51.1% in the assay with CAKI-1 renal; 32.6% in the assay on A498 renal. Besides, the growth is 51.8% in the assay on CCRF-CEM leukemia and 37.1% in the assay on MOLT-4 leukemia.

For the compound `O=C(/C=C/c1ccco1)Nc1ncc(Cc2cc(Cl)ccc2Cl)s1`, the growth in the assay on HCT-15 colon is 13.5%; with HT29 colon, 9.68% (active); in the assay with SNB-75 CNS, 16.6%; with SNB-19 CNS, 44.8%; with U251 CNS, 18.9%; in the assay with PC-3 prostate, 25.3%. Besides, the growth in the assay on SK-MEL-5 melanoma is 15.2%; with UACC-62 melanoma, 26.9%; in the assay on LOX IMVI melanoma it was 25.9%; with SK-MEL-28 melanoma it was 57%; in the assay on SK-MEL-2 melanoma it was 36.3%; with EKVX NSCLC it was 34.2%. Further, the growth was 29.6% with SN12C renal; 36.6% with UO-31 renal; 51.5% in the assay with TK-10 renal; 35.7% in the assay with ACHN renal; 36.5% with CAKI-1 renal; 10.3% in the assay on A498 renal. In addition, the growth was 17.3% in the assay with CCRF-CEM leukemia and 14% with MOLT-4 leukemia.
